From PubChem BioAssay
The source made the active and inactive calls.

Columns and labels:
[1] = compounds binding Alexa647 anti-His antibody – biochemical, small-molecule microarray, 635 nm fluorescence, artefact control for SMM control protein annotation, primary screen (AID 1128); details: higher = more signal;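 note: score merges feature fluorescence with signal-to-noise for each printed compound spot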
[2] = tested on: Human papillomavirus type 1a E7 protein (residues 1-88); assay: HPV1a E7 small-molecule binders, primary screen, biochemical, small-molecule microarray, residues 1-88, 635 nm (AID 1129); details: small-molecule microarray binding, fluorescence 635 nm; higher = more signal
[3] = biological target: Focal adhesion kinase 1 (Homo sapiens) (UniProt Q05397); assay: PTK2 protein binding on printed compound slides – biochemical, small-molecule microarray, 635/667 nm fluorescence, BSA, DTT, primary screen (AID 1130); details: 635 nm fluorescence, higher = more signal;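 note: composite of spot emission at 667 nm and signal to noise over triplicate slides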
Focal adhesion kinase 1 (Homo sapiens), sequence (Q05397 whole entry, looked up): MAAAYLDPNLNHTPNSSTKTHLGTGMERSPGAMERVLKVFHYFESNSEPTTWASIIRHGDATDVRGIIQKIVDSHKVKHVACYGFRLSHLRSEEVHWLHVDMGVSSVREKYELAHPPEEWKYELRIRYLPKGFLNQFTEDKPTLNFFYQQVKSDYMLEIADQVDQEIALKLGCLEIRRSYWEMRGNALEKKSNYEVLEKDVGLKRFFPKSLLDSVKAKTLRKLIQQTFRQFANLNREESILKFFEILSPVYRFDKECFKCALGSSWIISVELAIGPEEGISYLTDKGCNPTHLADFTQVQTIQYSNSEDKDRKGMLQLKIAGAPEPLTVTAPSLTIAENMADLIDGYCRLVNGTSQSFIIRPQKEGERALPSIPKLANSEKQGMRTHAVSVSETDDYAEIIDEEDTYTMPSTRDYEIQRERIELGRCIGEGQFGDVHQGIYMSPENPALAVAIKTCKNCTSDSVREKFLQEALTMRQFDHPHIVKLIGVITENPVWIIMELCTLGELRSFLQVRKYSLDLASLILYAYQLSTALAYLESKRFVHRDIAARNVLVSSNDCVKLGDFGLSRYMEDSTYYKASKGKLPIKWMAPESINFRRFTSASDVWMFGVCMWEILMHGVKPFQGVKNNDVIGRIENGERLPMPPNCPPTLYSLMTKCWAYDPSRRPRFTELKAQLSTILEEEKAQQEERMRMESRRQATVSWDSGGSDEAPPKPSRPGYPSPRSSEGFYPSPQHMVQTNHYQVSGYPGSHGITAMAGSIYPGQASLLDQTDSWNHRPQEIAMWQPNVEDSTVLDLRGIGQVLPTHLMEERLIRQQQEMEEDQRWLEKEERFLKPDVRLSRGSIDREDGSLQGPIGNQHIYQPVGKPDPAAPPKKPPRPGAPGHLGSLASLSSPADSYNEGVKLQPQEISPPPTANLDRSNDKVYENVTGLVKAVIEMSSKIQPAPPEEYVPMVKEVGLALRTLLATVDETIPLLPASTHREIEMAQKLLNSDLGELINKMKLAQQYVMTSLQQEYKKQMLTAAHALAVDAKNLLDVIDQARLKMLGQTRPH

[4] = tested on: Fibrinogen (Alexa647-labelled); assay: Alexa647-fibrinogen binding to printed small molecules – biochemical, small-molecule microarray, 635/667 nm fluorescence, artefact control for SMM control-protein annotation, profiling panel (AID 1131); details: fibrinogen-A647 binding fluorescence, higher = more signal;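 note: z-score merges 667 nm fluorescence with per-spot signal-to-noise over triplicate slides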
[5] = biological target: Follistatin (Homo sapiens) (UniProt P19883); assay: FST protein binding to printed compounds – biochemical, small-molecule microarray, 635/667 nm fluorescence, primary screen (AID 1132); details: 635 nm fluorescence, higher = more signal
Follistatin (Homo sapiens), sequence (P19883 whole entry, looked up): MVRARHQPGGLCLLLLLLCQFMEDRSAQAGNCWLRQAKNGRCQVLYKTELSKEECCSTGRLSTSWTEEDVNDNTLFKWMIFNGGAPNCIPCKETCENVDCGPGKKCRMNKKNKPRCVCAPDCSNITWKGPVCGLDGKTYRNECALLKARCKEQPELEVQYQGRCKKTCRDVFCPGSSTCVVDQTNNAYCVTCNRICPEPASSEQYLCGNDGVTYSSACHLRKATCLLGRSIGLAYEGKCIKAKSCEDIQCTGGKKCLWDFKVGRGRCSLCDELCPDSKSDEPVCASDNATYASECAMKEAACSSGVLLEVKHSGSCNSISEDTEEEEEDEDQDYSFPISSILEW

[6] = biological target: Fibroblast growth factor 2 (Homo sapiens) (UniProt P09038); assay: basic fibroblast growth factor binding to printed compounds – biochemical, small-molecule microarray, 635/667 nm fluorescence, primary screen (AID 1133); details: FGF2, fluorescence 635/667, higher = more signal
Fibroblast growth factor 2 (Homo sapiens), sequence (P09038 whole entry, looked up): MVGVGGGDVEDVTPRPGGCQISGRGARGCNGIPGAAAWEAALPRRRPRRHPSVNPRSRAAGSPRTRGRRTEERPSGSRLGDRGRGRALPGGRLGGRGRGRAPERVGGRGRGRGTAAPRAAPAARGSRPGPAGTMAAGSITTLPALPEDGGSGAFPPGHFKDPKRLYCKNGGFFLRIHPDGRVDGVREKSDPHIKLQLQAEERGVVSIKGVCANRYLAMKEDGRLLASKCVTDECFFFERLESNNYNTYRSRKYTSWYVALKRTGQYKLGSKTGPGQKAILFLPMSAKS

[7] = JC-1 mitochondrial potential readout, lung cancer cells – cell-based, A549, JC-1 fluorescence, basal, 24 h, 100 nL, profiling panel (AID 1138); details: higher = more signal;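 note: A549 lung adenocarcinoma cells under basal conditions with no added stimulus; test concentration not given here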
Lefty1 = Lefty1 protein binding to printed compounds – biochemical, small-molecule microarray, 635/667 nm fluorescence, primary screen (AID 1139); details: fluorescence 635/667, higher = more signal
[8] = tested on: wheat germ agglutinin (Triticum aestivum), Alexa647-labelled; assay: Alexa647-WGA lectin binding to printed small molecules – biochemical, small-molecule microarray, 635/667 nm fluorescence, artefact control for SMM control-protein annotation, profiling panel (AID 1140); details: WGA-A647 binding, 635 nm fluorescence, higher = more signal;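 note: score merges 667 nm feature emission with signal to noise over triplicate slides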
[9] = biological target: Luciferin 4-monooxygenase (Photinus pyralis) (UniProt P08659); assay: inhibition of purified Photinus pyralis luciferase – biochemical, luminescence, purified enzyme, 2006 set, primary screen (AID 1141); details: purified firefly luciferase, SteadyGlo luminescence, 30 min; higher = more signal, called active from +8 up or from −8 down;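 note: cell-free assay with purified firefly luciferase at 100 ng per well in PBS; test concentration not given here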
Luciferin 4-monooxygenase (Photinus pyralis), sequence (P08659 whole entry, looked up): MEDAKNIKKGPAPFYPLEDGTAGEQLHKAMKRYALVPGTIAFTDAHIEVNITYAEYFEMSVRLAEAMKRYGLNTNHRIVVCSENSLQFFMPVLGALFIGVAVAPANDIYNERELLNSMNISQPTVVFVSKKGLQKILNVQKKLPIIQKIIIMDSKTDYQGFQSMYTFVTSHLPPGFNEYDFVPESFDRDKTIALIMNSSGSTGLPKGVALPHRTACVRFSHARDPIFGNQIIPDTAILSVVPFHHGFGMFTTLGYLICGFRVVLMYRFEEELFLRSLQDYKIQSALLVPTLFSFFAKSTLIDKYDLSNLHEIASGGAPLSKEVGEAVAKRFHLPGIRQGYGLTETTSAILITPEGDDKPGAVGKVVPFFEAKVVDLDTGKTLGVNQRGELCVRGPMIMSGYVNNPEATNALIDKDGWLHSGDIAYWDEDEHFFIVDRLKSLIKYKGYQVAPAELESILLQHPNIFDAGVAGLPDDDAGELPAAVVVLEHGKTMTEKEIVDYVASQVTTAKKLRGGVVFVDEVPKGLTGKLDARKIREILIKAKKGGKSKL

| Compound | composite z-score [1] | composite z-score [2] | composite z-score [3] | composite z-score [4] | composite z-score [5] | composite z-score [6] | z-score [7] | composite z-score (Lefty1) | composite z-score [8] | z-score [9] |
| --- | --- | --- | --- | --- | --- | --- | --- | --- | --- | --- |
| C[N+](C)(C)CCCC[C@@H]1NC(=O)[C@H]2C[C@@H](C(=O)NCCCCCCNC(=O)CS)[C@@H](c3ccc(O)cc3)N2C1=O | 1.44 | -0.0478 | -0.103 | -2.2 | 1.36 | 0.247 | -0.459 | 0.0544 | -1.07 | 0.24 (inactive) |
| CCCC=C(CCC)[C@@H](NS(=O)(=O)c1ccc(Cl)cc1)c1ccc(C(=O)OC)cc1 | 0.817 | 0.843 | 0.0301 | 0.539 | -0.843 | -0.174 | 0.418 | 0.181 | 0.309 | 2.84 (inactive) |
| O=C1C2C=CC(C(O)COCc3ccccc3)N(Nc3ccc([N+](=O)[O-])cc3)C2C(=O)N1c1ccccc1 (stereo not given) | 1.55 | 1.25 | 1.19 | 0.983 | 1.13 | 0.119 | -0.738 | 0.638 | 0.955 | 1.54 (inactive) |
| COCC(=C=CC[C@H](O)c1cccc(OCCO)c1)C[C@H](O)c1cc(Cl)cc(Cl)c1O | 1.69 | 1.11 | 0.0607 | 0.0479 | 1.37 | 1.87 | 0.324 | 1.37 | 0.107 | -0.709 (inactive) |
| C=C(CCCC)/C(=C/C[C@H](OC(=O)c1ccncc1)c1ccc(OCCO)cc1)c1cc(C(=O)OC)ccc1OC | 1.07 | 1.18 | 0.525 | 0.438 | -0.0021 | 0.0508 | 0.313 | 0.394 | 0.704 | -0.723 (inactive) |
| CN1C(=O)C2C=CC(C(O)C=Cc3ccc([N+](=O)[O-])cc3)N(Nc3ccccc3)C2C1=O (stereo not given) | 1.26 | 1.24 | 0.198 | 1.01 | 1.1 | 0.028 | 0.509 | 0.637 | 0.289 | -1.02 (inactive) |
| COC(=O)[C@@]1(Cc2ccc(OC)cc2)[C@H]2c3cc(C(=O)N4CCCC4)n(CCCNc4ncc(C(F)(F)F)cc4Cl)c3C[C@H]2CN1C(=O)c1ccccc1 | 2.65 | 1.14 | 1.1 | 0.768 | 1.12 | -0.167 | -1.51 | 0.337 | 0.626 | 2.54 (inactive) |
| CC(C)Cc1ccc(CN2CC[C@@H](N)C2)cc1 | -0.273 | -1.63 | -0.0574 | -0.0978 | -0.304 | -0.847 | 1.85 | 0.0735 | -0.314 | 0.824 (inactive) |
| O=C1N(CCS(=O)(=O)c2ccccc2)c2ccccc2[C@@H]2OC(c3ccc(OCCCO)cc3)=N[C@]12Cc1ccccc1 | 1.65 | 1.19 | 1.05 | 0.959 | 1.43 | 1.71 | 2.29 | 1.18 | 0.668 | -11.5 (active) |
| COc1ccc(C(=O)Nc2cccc(CN3C(=O)[C@]4(O[C@H](CCn5cc(CCO)nn5)[C@@H]([Si](C)(C)c5ccc(OC)cc5)[C@@H]4C)c4ccccc43)c2)cc1 | -0.0471 | 1.09 | 0.258 | 0.757 | 1.29 | 0.188 | -1.11 | 0.834 | 0.351 | -0.1 (inactive) |
| C=C(/C(=C/C[C@H](OC(C)=O)c1ccc(OCCO)cc1)c1cc(C(=O)OC)ccc1OC)C(C)C | 1.16 | 1.08 | 0.413 | 0.812 | 1.13 | 1.58 | 1.75 | 1.55 | 0.307 | -2.33 (inactive) |
| COCCCNC(=O)[C@@]1(Sc2ccc(C)cc2)CC(=O)N(Cc2ccccc2Cl)[C@@H]1c1ccc(CO)cc1 | 0.225 | 1.12 | 0.215 | 0.833 | 1.35 | 1.24 | -0.689 | 1.13 | 0.966 | 1.14 (inactive) |
| COC(=O)[C@@]1(Cc2ccc(F)cc2)[C@H]2c3cc(C(=O)N(C)C)n(Cc4cc(C)n(C)n4)c3C[C@H]2CN1C(=O)c1ccccc1 | 2.76 | 1.2 | 0.646 | 0.795 | 0.577 | -0.237 | -0.013 | -0.574 | 0.537 | 0.272 (inactive) |
